Experimental data reported in PubChem BioAssay AID1159580 (chemical genetic matrix, 2015).
Where “and” joins values, the source holds several entries; their conditions need not be identical. Equal entries are not always repeated. Out of some 5,500 compounds screened, about 2,000 (36%) were called active. Inconclusive results (about 18%) are left out. Rule as the data show it: active = normalized growth mostly below about 0.91 (no sharp cut-off); inconclusive = no clear call, values can overlap the other calls; inactive = mostly above about 0.92. The list shows a part of the results.

Assay: chemical genetic growth profiling, strain panel (AID 1159580);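 also: tested at 20 µM; growth read once vehicle control cultures reached saturation at 30 °C; 1 = growth at the plate median or of vehicle wells; lower values mean less growth of the strain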
Details: S. cerevisiae deletion strains, growth OD

Measured: normalized growth

OC[C@H]1O[C@@H](O[C@H]2[C@H](O)[C@@H](O)[C@@H](O)O[C@@H]2CO)[C@H](O)[C@@H](O)[C@@H]1O
inactive: locus YAL013W, strain DEP1, stronger effect = lower value 1.02 | locus YAL021C, strain ccr4, stronger effect = lower value 1.01 | locus YAL026C, strain drs2, stronger effect = lower value 1.01 | locus YAL030W, strain snc1, stronger effect = lower value 1 | locus YBL061C, strain skt5, stronger effect = lower value 1 | locus YBR009C, strain hhf1, stronger effect = lower value 1.06 | locus YBR021W, strain FUR4, stronger effect = lower value 1.04 | locus YBR023C, strain chs3, stronger effect = lower value 1.01 | locus YBR171W, strain sec66, stronger effect = lower value 0.996 | locus YBR229C, strain ROT2, stronger effect = lower value 1 | locus YBR231C, strain swc5, stronger effect = lower value 1 | locus YBR279W, strain paf1, stronger effect = lower value 0.993 | locus YCL011C, strain gbp2, stronger effect = lower value 1.02 | locus YCL016C, strain dcc1, stronger effect = lower value 1.01 | locus YCL029C, strain bik1, stronger effect = lower value 1.01 | locus YCL061C, strain MRC1, stronger effect = lower value 1 | locus YCL069W, strain vba3, stronger effect = lower value 1.01 | locus YCR088W, strain abp1, stronger effect = lower value 0.997 | locus YDL005C, strain med2, stronger effect = lower value 0.986 | locus YDL035C, strain GPR1, stronger effect = lower value 1.04 | locus YDL040C, strain nat1, stronger effect = lower value 0.994 | locus YDL074C, strain BRE1, stronger effect = lower value 1.09 | locus YDL101C, strain DUN1, stronger effect = lower value 1.01 | locus YDL134C, strain PPH21, stronger effect = lower value 1.01 | locus YDL185W, strain tfp1, stronger effect = lower value 1.02 | locus YDL192W, strain arf1, stronger effect = lower value 1.03 | locus YDR001C, strain nth1, stronger effect = lower value 0.999 | locus YDR069C, strain doa4, stronger effect = lower value 0.981 | locus YDR101C, strain arx1, stronger effect = lower value 1.02 | locus YDR137W, strain rgp1, stronger effect = lower value 1.01 | locus YDR159W, strain sac3, stronger effect = lower value 0.972 | locus YDR162C, strain NBP2, stronger effect = lower value 1.02 | locus YDR195W, strain ref2 0.958 | locus YDR297W, strain sur2, stronger effect = lower value 1 | locus YDR318W, strain mcm21, stronger effect = lower value 0.994 | locus YDR334W, strain swr1, stronger effect = lower value 0.996 | locus YDR335W, strain msn5, stronger effect = lower value 1.01 | locus YDR388W, stronger effect = lower value 1.02 | locus YDR392W, strain spt3, stronger effect = lower value 0.957 | locus YDR502C, strain sam2, stronger effect = lower value 0.992 | locus YEL003W, strain gim4, stronger effect = lower value 1.02 | locus YEL037C, strain rad23, stronger effect = lower value 1.01 | locus YEL061C, strain CIN8 (second series), stronger effect = lower value 0.999 | locus YEL061C, strain CIN8, stronger effect = lower value 1.01 | locus YER015W, strain faa2, stronger effect = lower value 0.995 | locus YER016W, strain bim1, stronger effect = lower value 1 | locus YER110C, stronger effect = lower value 1.02 | locus YER111C, strain swi4, stronger effect = lower value 1 | locus YER155C, strain BEM2 (second series), stronger effect = lower value 0.987 | locus YER155C, strain BEM2, stronger effect = lower value 1.02 | locus YER167W, strain BCK2, stronger effect = lower value 1.01 | locus YFR010W, strain ubp6, stronger effect = lower value 0.99 | locus YGL078C, strain dbp3, stronger effect = lower value 1.03 | locus YGL086W, strain mad1, stronger effect = lower value 1.04 | locus YGL167C, strain pmr1, stronger effect = lower value 0.999 | locus YGL173C, strain kem1, stronger effect = lower value 1 | locus YGL227W, strain vid30, stronger effect = lower value 1 | locus YGL240W, strain doc1, stronger effect = lower value 1.03 | locus YGL248W, strain PDE1, stronger effect = lower value 1.01 | locus YGL253W, strain hxk2, stronger effect = lower value 1.03 | locus YGR078C, strain PAC10, stronger effect = lower value 1.03 | locus YGR135W, strain pre9, stronger effect = lower value 1.02 | locus YGR252W, strain gcn5, stronger effect = lower value 1 | locus YHR013C, strain ard1, stronger effect = lower value 0.997 | locus YHR027C, strain rpn1, stronger effect = lower value 1.02 | locus YHR030C, strain SLT2, stronger effect = lower value 1.01 and 0.972 | locus YHR079C, strain IRE1 (second series), stronger effect = lower value 1.01 | locus YHR079C, strain IRE1, stronger effect = lower value 0.96 | locus YHR094C, strain hxt1, stronger effect = lower value 1.05 | locus YHR129C, strain ARP1, stronger effect = lower value 1.02 | locus YHR142W, strain chs7, stronger effect = lower value 1.02 | locus YHR200W, strain rpn10, stronger effect = lower value 1.02 | locus YIL066C, strain RNR3, stronger effect = lower value 1.02 | locus YIL073C, strain SPO22, stronger effect = lower value 1.12 | locus YIL125W, strain kgd1, stronger effect = lower value 1.01 | locus YIR030C, strain dcg1, stronger effect = lower value 1.01 | locus YJL092W, strain hpr5, stronger effect = lower value 1.02 | locus YJL095W, strain BCK1 (second series), stronger effect = lower value 0.995 | locus YJL095W, strain BCK1, stronger effect = lower value 1.02 and 1.06 | locus YJL115W, strain asf1, stronger effect = lower value 0.99 | locus YJL129C, strain trk1, stronger effect = lower value 0.987 | locus YJL134W, strain LCB3, stronger effect = lower value 1 | locus YJL154C, strain vps35, stronger effect = lower value 0.991 | locus YJL164C, strain tpk1, stronger effect = lower value 1.02 | locus YJL166W, strain qcr8, stronger effect = lower value 1.03 | locus YJL168C, strain set2, stronger effect = lower value 1.03 | locus YJL187C, strain SWE1 (second series), stronger effect = lower value 1.02 | locus YJL187C, strain SWE1, stronger effect = lower value 1 | locus YJR043C, strain POL32, stronger effect = lower value 1.02 | locus YJR066W, strain TOR1, stronger effect = lower value 0.921
